Data on eight molecules can be found in PubChem BioAssay (NCI).

What all share (assay): NCI-60 one-dose screen, 48 h (100 = growth as untreated, 0 = no growth, -100 = all killed)
Holding throughout (details): 10 µM unless noted

Assay [1] concerns SR leukemia.
Assay [2] relates to RPMI-8226 leukemia.
Assay [3] deals with OVCAR-8 ovarian.
Assay [4] relates to OVCAR-5 ovarian.
The subject of assay [5] is OVCAR-4 ovarian.
Assay [6] deals with SK-OV-3 ovarian.
For assay [7], the system named is IGROV1 ovarian.
In assay [8] the test system is OVCAR-3 ovarian.
The subject of assay [9] is HS 578T breast.
Assay [10] relates to NCI/ADR-RES ovarian.
In assay [11] the test system is T-47D breast.
Assay [12] deals with BT-549 breast.
Assay [13] deals with MDA-MB-435 melanoma.
Assay [14] concerns SW-620 colon.
Assay [15] relates to HCT-116 colon.
Assay [16] concerns HCC-2998 colon.
Assay [17] has as its system KM12 colon.
Assay [18] concerns MCF7 breast.

This is part of a sample that, as a whole, favours compounds with a hit. Of some 83,000 tested, about 20% had one in any assay.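 The endpoint reported here, percent growth, reads 100 for growth as untreated, 0 for no net growth and -100 for all cells dead.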 A number with no mark means an inactive call. Activity calls are given as the source filed them. Rule for the calls: active = growth percent below 10; inactive = the rest.

With `Fc1ccc(-c2cc3nc(C(Cl)Cl)nc(-c4cccs4)n3n2)cc1`, the growth in assay [1] is 83.8%; in assay [2], -3.54% (active); in assay [3] it was 24%; in [4], 9.21% (active); in assay [5], 29.8%; in assay [6] it was 32%. Besides, the growth is 61.2% in assay [7]; -26.2% (active) in [8]; -5.63% (active) in assay [9]; 5.56% (active) in [10]; 25.2% in assay [11]; 92% in assay [12]. The growth in assay [13] is 14.3%; in [14], 2.69% (active); in assay [15], -2.24% (active); in [16], -61.5% (active); in assay [17] it was -30.5% (active).

As for `COc1c([C@@H](CC(C)C)OC(C)=O)ccc2c1C(=O)OCc1cc(C)cc(O)c1O2`, the growth in [1] was 19.1%; in assay [2], 27.6%; in [3], 21.2%; in assay [4], 69.4%; in [5] it was 25.9%; in assay [6], 24.3%. In addition, the growth was 44% in [7]; 43% in assay [8]; 45.9% in [9]; 12.6% in [10]; 17.4% in [11]; 31.3% in assay [12]. Besides, the growth in [13] was 30%; in assay [14], 20%; in [15] it was 12.3%; in assay [16] it was 35%; in [17], 30.7%.

Regarding `C=C1C(=O)O[C@@H]2C[C@@H](C)/C=C\C(=O)[C@](C)(OC(C)=O)C[C@H](OC(=O)/C(C)=C\C)[C@@H]12`, the growth was 3.84% (active) in [1]; -12.6% (active) in assay [2]; -16.1% (active) in assay [3]; -29.5% (active) in assay [4]; 18.2% in assay [5]; 80.7% in assay [6]. Besides, the growth was -19.7% (active) in assay [7]; -23.3% (active) in assay [8]; 19.1% in assay [9]; 10.5% in assay [10]; -72.8% (active) in assay [11]; -9.56% (active) in [12]. Also, the growth in assay [13] was -53.4% (active); in [14] it was -29.5% (active); in assay [18] it was 11.2%; in [15] it was -70.3% (active); in [17], 11.9%.

Regarding `C=C1C(=O)O[C@@H]2C[C@@H](C)CCC(=O)[C@](C)(OC(C)=O)C[C@H](OC(=O)/C(C)=C\C)[C@@H]12`, the growth in assay [1] is 4.94% (active); in assay [2], 32.3%; in assay [3] it was 66.8%; in [4], 114%; in assay [5], 81.2%; in assay [6], 94.8%. Besides, the growth was 89.2% in assay [7]; 34.9% in assay [8]; 101% in assay [9]; 97.2% in assay [10]; 39% in assay [11]; 80.3% in assay [12]. Moreover, the growth in assay [13] was 65.9%; in [14], 45.7%; in assay [18], 35.1%; in assay [15], 25.3%; in assay [17], 91.6%.

`CC1(C)CC[C@]2(C(=O)O)CC[C@]3(C)C(=CCC4[C@@]5(C)C[C@@H](O)[C@@H]6OC(c7ccccc7O)OC[C@@]6(C)C5CC[C@]43C)C2C1` (some centres not stated): the growth was 53.3% in [1]; 55.4% in [2]; 53.1% in [3]; 103% in assay [4]; 63.6% in [5]; 80% in [6]. Moreover, the growth in [7] is 57.2%; in assay [8] it was 47.4%; in [9], 80.6%; in assay [10], 34.6%; in assay [11] it was 57.7%; in [12] it was 42.4%. Besides, the growth is 77.5% in assay [13]; 37.8% in [14]; 62.8% in assay [18]; 4.38% (active) in assay [15]; 24.5% in [17].

For `COCCC[C@H]1O[C@@](O)([C@H](C)[C@@H]2CC(OC)C(O)/C=C(C)/C=C(C)/C=C(\C)C(OC3O[C@@H](C)[C@H](O)C(O)[C@@H]3O)C(C)/C=C(C)/C=C(OC)/C=C(\C)C(=O)O2)C(OC)C(O)[C@]1(C)O[C@H]1C[C@@H](O)[C@H](O[C@H]2C[C@](C)(O)[C@H](O)C(C)O2)C(C)O1` (some centres not stated), the growth in assay [1] was 113%; in assay [2], 27.5%; in assay [3], 41.9%; in [4], 78.9%; in [5], 19.7%; in assay [6] it was 61%. Also, the growth in [7] was 88.1%; in assay [8] it was 74.9%; in [9] it was 86.1%; in [10], 67.3%; in assay [11], 24.6%; in assay [12] it was 28.7%. Further, the growth in assay [13] is 54.9%; in [14], 76.4%; in assay [15], 48.2%; in [16], 56.4%; in assay [17], 66.5%.

Turning to `COc1ccc(-c2nn(-c3ccccc3)cc2/C=C/C(=O)c2ccc(NC(=O)CCCCCCC(=O)NO)cc2)cc1`, the growth in assay [1] was 110%; in assay [2], 115%; in assay [3], 99.7%; in assay [4] it was 108%; in assay [5], 97.5%; in assay [6] it was 91.7%. The growth in assay [7] was 96.2%; in [8], 96.2%; in assay [9], 87.2%; in assay [10], 97.8%; in assay [11] it was 103%; in [12] it was 105%. For the same molecule, the growth in assay [13] was 104%; in assay [14], 111%; in [15], 95.5%; in [16] it was 108%; in [17], 95.9%.

`Oc1ccc(CSc2nnc(-c3ccncc3)o2)c2cccnc12`: the growth is 50.4% in assay [1]; 5.35% (active) in assay [2]; 15.8% in assay [3]; 35.7% in assay [4]; 19.7% in assay [5]; 4.05% (active) in [6]. The growth in assay [7] is 22.4%; in assay [8] it was 19.8%; in [9] it was 5.36% (active); in assay [10], 58.4%; in [11], 15.8%; in assay [12], 23.7%. Besides, the growth in assay [13] was 13.4%; in [14], 16.4%; in [18], 4.01% (active); in assay [15], 8.9% (active); in assay [16] it was 30.2%; in assay [17], 14.2%.
